# The supplement of paper PMC6555819
# Tested on: THRa homodimer (NR concentration 90 nM)
# Test: PBM binding z-score (relative to random genomic background probes); higher = stronger binding; sequences stand for … in GC…GCGATTGACAGCGTAGAATGAAGG
# Summary of the method: (§1)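 Binding z-scores were set against random background probes. The data came from custom Agilent 4×180K protein-binding microarrays carrying double-stranded probes with 34-nt variable regions, incubated 1 h with ligand-free nuclear receptor dimers. Partner-specific antibodies detected binding, and scanned fluorescence was regression-normalized.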
row,Sequence,PBM binding z-score
1,CCTACTGGGTCATCAGGTCATTGATATCAACGTT,3.17
2,TAGACTAGGTCATGGGCCAGTATACCACGCGAAC,0.989
3,TCTTGTAAATCAAGCAGGTTAAGAAAGCCTGAGT,-0.571
4,TCATATAGCTAATACAGGTGAAAGTCGGCATCTA,-0.541
5,GTAGACAGGTGAAACGCAGGTAACTCAGGGTGGC,-0.349
6,CAGCCTAGGTCAGGGCCAGTATCGGAGGAACGTT,0.58
7,ATCTCTAGGTAAGACTCTGTTCAGTGAAGAACGC,0.576
8,TCGAGTAGGTTAGGTGCATTCAGAATGGCGTCGA,-0.111
9,TCATCTAGGTAAATGCTAGGTGAAAGTCCGATCT,0.631
10,CCGAGTAGGTTATGCGGCATTCAGGCAACGGTGA,0.263
11,TCTTGTAGATCAACAGGATGTTAAGAAAGATCGA,-0.851
12,TCGAGTAGGTCAGTCGGGGCATTCAGCCAACATA,-0.201
13,CCTACTGGGCCAAAAAGGTTATTGATGCCGATAA,-0.462
14,CGTCCAAGGTCACAGGTCAGTGAAGAGATGACGG,3.28
15,TCATATAGGTAGAAGGTGAAAGTCGGTGTGGTAA,0.397
16,ATCGAAAGGTCGAGGTAAGTATAGAGAAAGGGAA,0.233
17,CGTCCAAGGTCAGCAGGTCAGTGAGAGCGACGTG,2.56
18,TCATATAGGGAAAAGGTGAAAGTCGGTGTGGTAA,0.582
19,ACTATTAGTTGACTTAGGGCAACCAATACGACGC,0.216
20,ACTAGCAGGCCAAGCGTCACTCAAGATTAGTCCG,-0.737

row,Sequence,PBM binding z-score
1,AATACAGGGTCATCGTAGGCCTGAGTACGCACAG,1.25
2,ACTATTAGTTGACTTATGGCAACCGATACGACGC,-0.0591
3,TTACCAAGGTGAGCTGAGGTCGTTGGTCCAACTC,2.2
4,CCTACTGGGCCATTCAGAGTTCATTGATCATATG,0.0171
5,TCTTGTAGATCAACAGGAGGTTAAGAAAGATCGA,-0.703
6,AGAATGAGGTTATACGTAGAGCAGGGAAGAAAGT,0.488
7,ACTAGTTGGTCAGCTGAGTTCACACACAATTCGG,1.05
8,CAGCCTAGGTCAGGCCCAGTATAGGAGGAACGTT,0.183
9,CGTCCAAGGTCATAGGAGGTCAGTGCAGACAGAT,2.96
10,GTACCAAGGTCAATAGGTCGTTGATGAGTAGGCG,1.77
11,ATCTCTAGTTAAGACTCAGTTCAGTGAAGAACGC,0.6
12,CCTAGCAGGCCAATCTGGGTAACTCAAGGCTTGA,-0.653
13,GCTAGTTGGTCAGTAAAAGGCCACACACCGGTCG,-0.175
14,CCTAGTTGGTCAGGAGGTCACACACCGGATATGA,2.6
15,CCTCGGAGGACAACTGGAGGTCAGAGCTGCCAGA,1.3
16,ATATGTAGGTTAGCTGGGATCATTCAGACTAGGC,-0.1
17,AGTCAAAGTGCAGGACGAGGTAACGTAAAGCACG,0.449
18,GCAGACAGGTGAAACGCAGGTAGCTCAGGGTGGC,-0.86
19,AGCGAAAGGTCGACGAGGTGAGTATACACCGTTT,0.716
20,TACCCTAGGTCAGATCGGGCCAGTATACGCTATA,0.64

# Tested on: VDR homodimer (NR concentration 270 nM)
# Test: as above
# Summary of the method: as §1
row,Sequence,PBM binding z-score
1,CCTACTGGGTCATCAGGTCATTGATATCAACGTT,3.06
2,TAGACTAGGTCATGGGCCAGTATACCACGCGAAC,0.435
3,TCTTGTAAATCAAGCAGGTTAAGAAAGCCTGAGT,-0.0324
4,TCATATAGCTAATACAGGTGAAAGTCGGCATCTA,-0.107
5,GTAGACAGGTGAAACGCAGGTAACTCAGGGTGGC,-0.271
6,CAGCCTAGGTCAGGGCCAGTATCGGAGGAACGTT,-0.476
7,ATCTCTAGGTAAGACTCTGTTCAGTGAAGAACGC,-0.00157
8,TCGAGTAGGTTAGGTGCATTCAGAATGGCGTCGA,1.47
9,TCATCTAGGTAAATGCTAGGTGAAAGTCCGATCT,-0.208
10,CCGAGTAGGTTATGCGGCATTCAGGCAACGGTGA,-0.167
11,TCTTGTAGATCAACAGGATGTTAAGAAAGATCGA,-0.332
12,TCGAGTAGGTCAGTCGGGGCATTCAGCCAACATA,1.42
13,CCTACTGGGCCAAAAAGGTTATTGATGCCGATAA,0.00157
14,CGTCCAAGGTCACAGGTCAGTGAAGAGATGACGG,2.75
15,TCATATAGGTAGAAGGTGAAAGTCGGTGTGGTAA,0.453
16,ATCGAAAGGTCGAGGTAAGTATAGAGAAAGGGAA,0.546
17,CGTCCAAGGTCAGCAGGTCAGTGAGAGCGACGTG,1.93
18,TCATATAGGGAAAAGGTGAAAGTCGGTGTGGTAA,0.643
19,ACTATTAGTTGACTTAGGGCAACCAATACGACGC,0.251
20,ACTAGCAGGCCAAGCGTCACTCAAGATTAGTCCG,-1.26

row,Sequence,PBM binding z-score
1,AATACAGGGTCATCGTAGGCCTGAGTACGCACAG,3.73
2,ACTATTAGTTGACTTATGGCAACCGATACGACGC,0.143
3,TTACCAAGGTGAGCTGAGGTCGTTGGTCCAACTC,2.56
4,CCTACTGGGCCATTCAGAGTTCATTGATCATATG,5.74
5,TCTTGTAGATCAACAGGAGGTTAAGAAAGATCGA,-0.387
6,AGAATGAGGTTATACGTAGAGCAGGGAAGAAAGT,0.731
7,ACTAGTTGGTCAGCTGAGTTCACACACAATTCGG,6.71
8,CAGCCTAGGTCAGGCCCAGTATAGGAGGAACGTT,-0.788
9,CGTCCAAGGTCATAGGAGGTCAGTGCAGACAGAT,4.88
10,GTACCAAGGTCAATAGGTCGTTGATGAGTAGGCG,2.55
11,ATCTCTAGTTAAGACTCAGTTCAGTGAAGAACGC,1.67
12,CCTAGCAGGCCAATCTGGGTAACTCAAGGCTTGA,-0.997
13,GCTAGTTGGTCAGTAAAAGGCCACACACCGGTCG,-0.584
14,CCTAGTTGGTCAGGAGGTCACACACCGGATATGA,2.82
15,CCTCGGAGGACAACTGGAGGTCAGAGCTGCCAGA,1.48
16,ATATGTAGGTTAGCTGGGATCATTCAGACTAGGC,0.36
17,AGTCAAAGTGCAGGACGAGGTAACGTAAAGCACG,0.0328
18,GCAGACAGGTGAAACGCAGGTAGCTCAGGGTGGC,-0.785
19,AGCGAAAGGTCGACGAGGTGAGTATACACCGTTT,0.753
20,TACCCTAGGTCAGATCGGGCCAGTATACGCTATA,0.268
